This note sets out measurements from PubChem BioAssay AID652054 (National Center for Advancing Translational Sciences (NCATS), 2013).

The campaign covered roughly 360,000 compounds. About 9,100 (2.5%) were called active. About 4% were inconclusive and are not listed. This is one part of a sample in which actives are shown more often than they occur. A number with no mark means an inactive call. No stated cut-off is given here; in the data, active means max response below about -50%; inconclusive means no clear call, values can overlap the other calls; inactive means above that.
On the % scale 0 is the no-effect control and ±100 the full control effect.

D(3) dopamine receptor (Homo sapiens), sequence (P35462 whole entry, looked up): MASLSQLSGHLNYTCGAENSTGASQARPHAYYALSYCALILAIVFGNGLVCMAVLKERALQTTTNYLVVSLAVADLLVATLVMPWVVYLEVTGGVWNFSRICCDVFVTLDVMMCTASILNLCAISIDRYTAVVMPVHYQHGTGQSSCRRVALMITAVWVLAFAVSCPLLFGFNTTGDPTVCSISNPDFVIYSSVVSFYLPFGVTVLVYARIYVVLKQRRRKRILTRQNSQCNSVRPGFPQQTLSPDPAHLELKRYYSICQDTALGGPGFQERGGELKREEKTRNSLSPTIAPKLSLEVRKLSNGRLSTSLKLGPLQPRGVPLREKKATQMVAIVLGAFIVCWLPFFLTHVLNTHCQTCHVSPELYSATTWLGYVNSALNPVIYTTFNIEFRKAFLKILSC

In this test the target is D(3) dopamine receptor (Homo sapiens) (UniProt P35462). As to the kind of experiment: qHTS of D3 Dopamine Receptor Antagonist: qHTS. The following applies: D3R cells, DiscoveRx beta-arrestin luminescence, antagonist mode; hits give low values. In a few lines:
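Cells plated overnight at 1500 cells/well, then exposed to library compounds with dopamine controls for 90 minutes at 37 degrees C. DiscoveRx reagent added for 30–60 minutes at room temperature; luminescence read, quantitative HTS format.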
(In general: In qHTS, concentration-response curves come from the screen itself.)
As to `C[C@H]1CN([C@@H](C)CO)C(=O)CCCn2nncc2CO[C@@H]1CN(C)Cc1ccc(Oc2ccccc2)cc1`, the max response, negative = inhibition is -10.5%.

`O=C(NCc1cccnc1)c1ccc2nc([C@@H]3O[C@H](CO)[C@H](O)[C@H](O)[C@H]3O)[nH]c2c1`: the max response, negative = inhibition was 40.4%. Under `O=C(CSc1nnc(-c2ccco2)n1-c1ccccc1)NCCc1ccccc1` stands -54.3% (active). For the compound `COc1ccc(C(CNC(=O)COc2ccc([N+](=O)[O-])cc2)N2CCCCC2)cc1` (configuration not stated), the max response, negative = inhibition is -74.5% (active). On to `NC(=O)CSc1nnc(-c2cccc(S(=O)(=O)N3CCOCC3)c2)o1`, for which the max response, negative = inhibition is -19.7%. Under `Cc1ccc(NC(=O)N2CCSc3ccccc32)cc1` stands -50.5% (active); under `O=[N+]([O-])c1ccc(C(S(=O)(=O)Cc2ccccc2)S(=O)(=O)Cc2ccccc2)cc1`, -9.27%; under `Cc1cc(Br)cn2c(Cc3ccccc3C(F)(F)F)c(-c3ccc(Cl)cc3)nc12`, 3.99%. Under `Cc1cc(Br)cn2c(Cc3ccccc3C(F)(F)F)c(C3CCCCC3)nc12` stands -18.2%. Under `Cc1ccc(S(=O)(=O)Nc2nc3ccccc3nc2N2CCc3ccccc3C2)cc1` stands -50.8% (active); under `CC1=C(C(=O)N(C)C)CC(CC(=O)NCCN2CCOCC2)C(=O)N1Cc1ccccc1` (configuration not stated), -7.58%; under `Cc1cc(C)n(CC(O)CN(c2ccccc2)S(=O)(=O)c2ccc3ccccc3c2)n1` (configuration not stated), 10.5%.

For the compound `COCOCCn1cc(CN2CCS(=O)(=O)N(Cc3ccc(-c4ccc(OC)cc4)cc3)C(CC(C)C)C2=O)nn1` (configuration not stated), the max response, negative = inhibition is 10.8%. With `CCOC(=O)[C@]12CCCC=C1N(CCC1=CCCCC1)C(=O)[C@H](CC(=O)N1CCCCC1)C2` the figure was 6.86%. Under `CCn1c(COc2ccc(OC)cc2)nnc1SCC(=O)Nc1cc(OC)ccc1OC` stands 5.77%; under `CC1(Cc2cccc(C#N)c2)C(=O)Nc2ccc(-c3cccc(C(F)(F)F)c3)cc21` (configuration not stated), 19.7%; under `COc1ccc(NC(=S)N2CCC(NC(=O)c3cccc(F)c3)CC2)cc1`, -3.67%.

As for `Cc1ccc(/C=N/NC(=O)C2=NNC(c3ccccc3)(c3ccccc3)C2)c(O)c1`, the max response, negative = inhibition was 15.1%. On to `COc1ccccc1CNC(=O)CCCN1C(=O)NC2(CCCC2)C1=O`, for which the max response, negative = inhibition is -13.5%. With `Cc1ccc2sc(N(CCN(C)C)C(=O)/C=C/c3cccs3)nc2c1C` the figure was -69.2% (active); with `C[C@H](CO)N1C[C@H](C)[C@@H](CN(C)C(=O)C2CCCCC2)OCc2cnnn2CCCC1=O`, -18.3%. For `CC(NCc1nc2ccccc2n1C)C12CC3CC(CC(C3)C1)C2` (configuration not stated), the max response, negative = inhibition is -77.6% (active). Under `Cc1ccc(C(NC(=O)C2CCN(CCOc3ccc(Cl)cc3Cl)CC2)c2ccccn2)cc1` (configuration not stated) stands -3.28%.

With `CCNC(=O)C1(C)CCCN(Cc2noc(-c3ccccc3OC)n2)C1` (configuration not stated), the max response, negative = inhibition was 23.6%. Regarding `Cn1c(C(=O)NCCCN2CCN(c3cccc(Cl)c3)CC2)cc2c(=O)n(C)c3ccccc3c21`, the max response, negative = inhibition was -103% (active). With `C/C=C(\C)C(=O)NCCN1C2=NC[C@H](Cc3ccc(O)cc3)N2C[C@@H]1Cc1ccc(OC)cc1` the figure was -17.1%. As for `CCOc1cc(/C=N/NC(=O)c2c(C)nc3ccc(Cl)cn23)ccc1O`, the max response, negative = inhibition was -5.49%. Under `CNCC(O)CN1CCN(c2ccccc2OC)CC1` (configuration not stated) stands 4.65%. With `CCCN1CC=C2C(C#N)=C(N)C(C#N)(C#N)C(c3cc(OC)ccc3OC)C2C1` (configuration not stated) the figure was -67.2% (active); with `O=S(=O)(c1ccc(Cl)cc1)c1nc(-c2ccccc2F)oc1NCCN1CCOCC1`, -10.5%. With `CC1(C(=O)NS(=O)(=O)Cc2cccc(Cl)c2)CCN1C(=O)Cc1ccc(Cl)cc1Cl` (configuration not stated), the max response, negative = inhibition was 5.64%.

In the case of `CCCNC(=O)c1cc(C2CCCN(C(=O)c3ccc4c(c3)CCO4)C2)on1` (configuration not stated), the max response, negative = inhibition is 3.62%. Under `O=C(O)c1ccccc1-c1cccc2nncn12` stands 0%. Regarding `COc1ccc(S(=O)(=O)/N=C2\C=C(NS(=O)(=O)c3ccccc3)C(=O)c3ccccc32)cc1`, the max response, negative = inhibition is -59.6% (active). With `O=C(Cc1ccc([N+](=O)[O-])cc1)NCCS(=O)(=O)N1CCN(c2ccccc2)CC1` the figure was 3.87%; with `Cc1nc2ccccn2c(=O)c1NC(=O)c1ccc(Br)o1`, 0%; with `CN(c1cccc(NC(=O)c2ccc(CN3CCc4ccccc4C3)cc2)c1)S(C)(=O)=O`, -69.7% (active). Under `OC(COc1ccc2c(c1)CCC2)CN1CCN(c2cccc(Cl)c2)CC1` (configuration not stated) stands 0%; under `O=c1cc(CN2CCCCCCC2)c2c(ccc3ccccc32)o1`, 5.7%. With `Cc1ccc(Sc2cc(C(=O)c3ccccc3C(=O)O)ccc2[N+](=O)[O-])cc1` the figure was -21.4%. Regarding `CCOC(=O)c1c(S(=O)(=O)Nc2cccc(Cl)c2)c(C)n(C)c1C`, the max response, negative = inhibition is -8.27%. With `C[C@@H](NC(=O)OC(C)(C)C)c1nnc(S(=O)(=O)Cc2ccccc2)o1` the figure was -110% (active); with `O=[N+]([O-])c1cc(Cl)cc(/C=N/NC(=S)Nc2cc(S(=O)(=O)N3CCOCC3)ccc2Cl)c1O`, -50.3% (active). With `Nc1ncnc2c1ncn2[C@@H]1O[C@H](C(=O)NCC(F)(F)F)[C@@H](O)[C@H]1O` the figure was 14.5%. Under `CCN(CC(=O)Nc1ccc(NC(C)=O)cc1)C(=O)C1CC(=O)N(c2ccc3c(c2)OCCO3)C1` (configuration not stated) stands 19%; under `CC(=O)c1ccc(OCC(O)CN2CCN(S(=O)(=O)c3cccc(Br)c3)CC2)cc1` (configuration not stated), 22%; under `Nc1cc(C(=O)N2CCN(c3ccccc3Cl)CC2)ccc1N1CC2CC(C1)c1cccc(=O)n1C2` (configuration not stated), 27.4%. Regarding `Clc1ccc(-n2nnnc2CN2CCCCC2)cc1Cl`, the max response, negative = inhibition was -19.7%. With `C=CCn1nc(C(=O)OCC)cc1-c1sc(NC(=O)c2ccccc2)nc1C` the figure was 26.8%.

As to `COc1cccc(-c2nc(CS(=O)CC(=O)NCc3ccc(F)cc3)c(C)o2)c1` (configuration not stated), the max response, negative = inhibition was -12.9%. With `Cc1cc(=O)oc(C)c1C(=O)NCCN(C)Cc1ccccc1` the figure was -76.1% (active); with `CCNC(=S)Nc1ccc2c(c1)c(=O)n(C)n2Cc1ccc(Cl)cc1`, 8.41%; with `CN1CCN(CCCCOc2ccccc2-c2ccccc2)CC1`, -71% (active). With `COC(=O)C1=C(C)N(C)C(=O)NC1c1ccc([N+](=O)[O-])o1` (configuration not stated) the figure was -10.8%; with `Cc1c(C(=O)NCC2CC2)sc(=O)n1Cc1cccc(F)c1`, 11.5%; with `COC(=O)[C@]12CCCCC=C1N(Cc1ccccc1)C(=O)[C@H](CC(=O)NCc1ccc(C)o1)C2`, 0.174%. With `Cc1cc(C)c(NC(=O)CN2CCCCCC2)c(C)c1` the figure was 1.9%; with `CC1(C(=O)NCC2CCOCC2)Cc2c(-c3cccc(C(N)=O)c3)ccnc2O1` (configuration not stated), -8.42%. For `O=C(CCc1ccc(O)cc1)NN=Cc1cc(Br)ccc1O`, the max response, negative = inhibition was -3.37%. Take `COc1ccc(-c2cc(=O)oc3cc(OCC(=O)N(C)C4CCS(=O)(=O)C4)ccc23)cc1` (configuration not stated): the max response, negative = inhibition was -51.8% (active). With `Cn1cccc1/C=C1\SC(=S)N(NC(=O)c2ccc(Cl)cc2)C1=O` the figure was -70.7% (active); with `CN(C)C(=O)c1cccc(-c2cnc3c(NC=O)cc(-c4ccc(C(=O)N5CCOCC5)cc4)cn23)c1`, -15.4%. Under `Cc1ccc(Cl)c(OCC(=O)N2CCc3ccccc3C2)c1` stands 1.13%; under `CN1CCN(CCCNC(=O)c2cc3c(=O)oc4ccccc4c3s2)CC1`, 0%; under `Cc1ccc(CN2CCN(c3ncccn3)CC2)c(C)c1`, -14.2%. Under `CCOC(=O)[C@]12CCCC=C1N(Cc1ccc3c(c1)OCO3)C(=O)[C@H](CC(=O)N1CCN(C(=O)c3ccco3)CC1)C2` stands -0.946%. Consider `CC(C)(C(=O)N1CCC1(C)C(=O)NS(=O)(=O)c1ccc(Br)cc1)c1ccccc1` (configuration not stated), for which the max response, negative = inhibition is 11.9%. With `COc1cc(C(O)c2nc(-c3cnn(C)c3)cs2)ccc1F` (configuration not stated) the figure was -2.22%; with `CN1OC[C@@H]2CN(S(=O)(=O)c3cccc(C(F)(F)F)c3)[C@H](c3ccc(-c4cc5ccccc5o4)cc3)C[C@@H]21`, -12%.

Regarding `COC(=O)C1=C(C)NC2=C(C(=O)c3ccccc32)C1c1ccc(-c2ccc(C(=O)O)cc2)o1` (configuration not stated), the max response, negative = inhibition is -75.7% (active). Under `O=C(COC(=O)c1ccc(F)cc1)NCC1COc2ccccc2O1` (configuration not stated) stands -19.4%; under `CCCCCOc1ccc(/C=C/C(=O)NCCc2nc3ccccc3[nH]2)cc1OC`, 53.6%.

With `CCn1c(SCC(=O)N2CCCC2=O)nc2ccccc21`, the max response, negative = inhibition is 7.76%.

Regarding `CC(C)Nc1nc(N(c2ccccc2)c2ccccc2)nc(-n2ccnc2)n1`, the max response, negative = inhibition was 16.7%.

Turning to `COCCNC(=O)C1C(=O)Nc2ccccc2C(=O)N1c1ccc2c(c1)OCCO2` (configuration not stated), the max response, negative = inhibition is 5.54%. With `COC(=O)C(NC(=O)c1ccc(OC)cc1)(Nc1ncc(S(=O)(=O)c2ccc([N+](=O)[O-])cc2)s1)C(F)(F)F` (configuration not stated) the figure was -81.6% (active).

As to `CCCNC(=O)C1(C)CCCN(C(=O)c2cccc(OC(C)=O)c2C)C1` (configuration not stated), the max response, negative = inhibition was 9.36%. Under `CCCc1ccc(C(O)c2ncc(-c3cccc(OC)c3)[nH]2)cc1` (configuration not stated) stands 0%; under `CC1(C)Cc2ccccc2-c2nc(CN3CCOCC3)[nH]c(=O)c21`, 8.19%; under `N#Cc1ccc(CSc2nnc(-c3ccccn3)n2-c2ccc(Cl)cc2)cc1`, -15.7%. For the compound `COc1cccc(CC2(CO)CCCN(CC3=Cc4cc(OC)ccc4OC3)C2)c1` (configuration not stated), the max response, negative = inhibition was -6.63%. Turning to `COc1cc(COCC(O)CN2CCN(Cc3ccc4c(c3)OCO4)CC2)cc(OC)c1OC` (configuration not stated), the max response, negative = inhibition was -12.9%.

For `O=C(c1ncn2c1c(=O)[nH]c1ccccc12)N1CCc2ccccc2C1`, the max response, negative = inhibition was 1.07%.

For the compound `CCOc1ccc(-n2c(O)c(/C=N/Nc3nc(C)cc(C)n3)c3ccccc3c2=O)cc1`, the max response, negative = inhibition is -56.4% (active). With `COc1cccc(C(NC(C)=O)c2nc(-c3ccccc3OC)cs2)c1` (configuration not stated) the figure was 0%. Under `Cc1ccc(-c2nnc(CN3CCN(C)CC3)o2)cc1` stands 0%.

On to `CCc1nc2ccc(C(=O)Nc3ccc(OC)c(OC)c3)cn2c1N(C)C(=O)c1cccc(OC)c1`, for which the max response, negative = inhibition is -28%.
